PubChem BioAssay AID651789 (National Center for Advancing Translational Sciences (NCATS), 2012)
Results filed as inconclusive are left out. The source made the active and inactive calls. Calls follow the shape of the dose curve; as a rule, active = well fitted inhibition curve with a large enough effect; inconclusive = small, poorly fitted or top-dose-only effect; inactive = no such curve, though single readings can be large or run the other way.

Experiment: Acumen qHTS Assay for Inhibitors of the mTORC1 Signaling Pathway in WT MEF Cells: Hit Validation; also: nearly all actives have a fitted effect of over 60% in size
Details: Acumen imaging; series mostly up to 37.3 µM
Procedure, shortened: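 Read-out is immunofluorescent phospho-rpS6 (Ser235/236) normalised to PI-stained cell number, reported as % active cells using a 7.5 nM rapamycin threshold. Cells: WT or Tsc2-/-, p53-/- MEFs, compound-exposed 24 h at 37C; PI count also tracks viability.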
Potency is read from the fitted curve at half-maximal effect.

Potency, inactive:
CCc1ccccc1NC(=O)CSc1nc2c(oc3ccccc32)c(=O)n1-c1ccccc1F
Cn1nnnc1SCCCNCc1cccc(OCc2ccc(Cl)cc2)c1
COc1ccc2cc(CNc3ccccc3)c(=O)n(CC(=O)Nc3ccc(C)cc3C)c2c1
Cc1ccc(S(=O)(=O)Nc2ccc3c(c2)c(C(=O)OC(C)C)c(C)n3S(=O)(=O)c2ccc(C)cc2)cc1
CC(C)OCCCn1c(=O)c2ccccc2n2c(-c3ccc(F)cc3)nnc12
Brc1ccc(Nc2c3c(nc4nncn24)CCC3)cc1
COc1cc(NC(=O)Cn2nc(C(F)(F)F)c3c2CCCC3)c(OC)cc1Cl
COc1cc(OC)cc(C(=O)NCCc2csc(-c3cccc(C)c3)n2)c1
CS(=O)(=O)N(CC(=O)NCCc1ccccc1)c1cc(C(F)(F)F)ccc1Cl
CCOC(=O)c1ccc2ncc(C(=O)OCC)c(NCCc3ccc(OC)c(OC)c3)c2c1
O=C(CS(=O)(=O)c1cccc2nsnc12)NCc1ccc(Cl)cc1
CCN(CC)CCNC(=O)c1ccc(Cn2c(=O)c3cccn3c3cccnc32)cc1
COc1ccc(NC(=O)CSc2c3c(nc4ccccc24)CCC3)c(OC)c1
COC(=O)c1ccccc1NC(=O)CSc1n[nH]c(CC(C)C)n1
COc1cccc(-c2cc(C(=O)Nc3cnn(Cc4ccc(Cl)cc4Cl)c3)no2)c1
NC(=O)c1ccc(-c2nc(-c3ccc4c(c3)OCO4)c(-c3ccccn3)[nH]2)cc1
CC1CCCCN1c1nnc(NC(=O)Nc2ccccc2F)s1 (stereo not given)
CC(C)N(C(=O)CSc1nc2ccc(Cl)cc2[nH]1)c1ccccc1
CC(C)(C)C1CCc2c(sc(NC(=O)C3c4ccccc4Oc4ccccc43)c2C(N)=O)C1 (stereo not given)
Cn1ccc2c(OCC(=O)Nc3ccc(OC(F)(F)F)cc3)cccc2c1=O
Cc1ccc(NC(=O)CSc2ncc3c(n2)-c2ccccc2N(C)S3(=O)=O)c(Cl)c1
CCOc1ccc(-c2cnc(NCc3ccc(C(F)(F)F)cc3)n2C)cc1
COc1ccc(C)cc1NC(=O)CCNS(=O)(=O)c1cccc2nonc12
Cc1cn([C@H]2C[C@H](N=[N+]=[N-])[C@@H](CO)O2)c(=O)[nH]c1=O
COc1cc(C(=O)N(CCCN(C)C)c2nc3c(OC)cccc3s2)cc(OC)c1OC
CCn1c(CC2C(=O)N(C)c3ccc(Br)cc32)nc2ccccc2c1=O (stereo not given)
COc1cc(-c2ccno2)ccc1S(=O)(=O)N1CCN(c2cc(C)ccc2C)CC1
Cc1ccccc1CN1C(=O)C(O)(CC(=O)c2cccc(Br)c2)c2ccccc21 (stereo not given)
COc1cc(C(=O)NC(c2ccccc2Cl)c2cc(Cl)c3cccnc3c2O)cc(OC)c1OC (stereo not given)
COc1cccc(C(=O)Nc2ccc(-c3cc(C(F)(F)F)nn3-c3ccccc3)cc2)c1
Cc1ccc(C)c(N2CCN(CCCNC(=O)c3nnc(Cc4ccc(F)cc4Cl)o3)CC2)c1
COc1cc(Br)ccc1C1C(C(=O)Nc2ccc(C)cc2C)=C(C)Nc2nnnn21 (stereo not given)

Potency, active:
Cc1noc(/C=C/N(C)C)c1S(=O)(=O)N1CCCC(C(=O)Nc2ccc(F)cc2F)C1 (stereo not given) 1.85 µM
CCCC(=O)OC1=CN(Cc2ccccc2)S(=O)(=O)c2ccccc21 3.69 µM
CN(C)c1ccc(NC(=O)Cn2cc(S(=O)(=O)Cc3ccccc3Cl)c3ccccc32)cc1 13.1 µM
Nc1c(C(=O)NCc2ccccc2)nnn1Cc1cccc(Br)c1 13.1 µM
Cc1c(C(=O)OCc2ccccc2)[nH]c2c1C(=O)CC(c1ccc(Cl)cc1)C2 (stereo not given) 13.1 µM
C=CCNC1=C2C[C@@H](C)C[C@H](OC)[C@H](O)[C@@H](C)/C=C(\C)[C@H](OC(N)=O)[C@@H](OC)/C=C\C=C(/C)C(=O)NC(=CC1=O)C2=O 0.515 µM
CCCCn1c(=N)n(CCOc2ccccc2OC)c2ccccc21 11.7 µM
CC(C)(C)OC(=O)N1CCC(c2c(C(=O)NCCN3CCC(Cc4ccccc4)CC3)cnn2-c2cccc(Cl)c2)CC1 10.4 µM
